Screens deposited in PubChem by Broad Institute.
Pf Dd2 inh: P. falciparum Dd2 growth inhibitors, primary screen, SYBR Green fluorescence, single dose replicates. 72 h; hits give low values. activity change, % at 10 µM. 94,000 tested, 2.3% active. AID 1159554, 2015; in the data active means activity change below about -80%; inconclusive means no clear call, values can overlap the other calls
T cruzi growth-1: T. cruzi intracellular proliferation inhibitors, primary screen, cell-based, beta-gal Tulahuen parasites, NIH3T3 host, luminescence; 77,000 tested, 5.9% active; T. cruzi beta-gal in NIH3T3, GalScreen luminescence, 90 h; AID 624255, 2012; inhibition, % at 8.34 µM;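 active means mean inhibition above about 93%, with at least 55% of replicates each passing it, limit read from the data, passing the limit was not always enough; inconclusive means only one of those two conditions holds; inactive means neither condition holds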
C diff growth: C. difficile growth inhibitors, primary screen, HTS | growth activity, negative = inhibition, % at 16 µg/mL (by protocol) | AID 1259249, 2017 | 86,000 tested, 0.25% active | Clostridium difficile clinical isolate growth, OD600, 24 h; hits give low values;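 active means mean growth activity at or below -80% and every replicate also at or below -80%; inconclusive means mean at or below -80% but some replicate above -80%; inactive means mean growth activity above -80%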
T cruzi growth-2: T. cruzi intracellular proliferation inhibitors, confirmation, cell-based, NIH3T3 host, beta-gal parasite, luminescence, cherry-pick; shares compounds with T cruzi growth-1; T. cruzi beta-gal in NIH3T3, GalScreen luminescence, 90 h; inhibition, % at 8.35 µM; 5,600 tested, 72% active; AID 651739, 2012;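 active means mean replicate inhibition above about 95% and at least 55% of replicates individually reaching it, limit read from the data; inconclusive means only one of the two criteria is met; inactive means neither criterion is met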
T cruzi growth-3: inhibitors of intracellular T. cruzi replication, confirmation, NIH3T3 host cells, beta-gal parasites, cherry-pick, set 2. shares compounds with T cruzi growth-1. T. cruzi beta-gal in NIH3T3, GalScreen luminescence, 90 h. inhibition, % at 2.09 µM. 5,600 tested, 21% active;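 active means mean inhibition above about 95%, with at least 55% of replicates also reaching it, limit read from the data; inconclusive means meets just one of the two conditions; inactive means meets neither condition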
NIH3T3 tox: cytotoxicity in mouse NIH/3T3 fibroblasts, confirmation, cytotoxicity control for T. cruzi proliferation inhibitor project, cell-based, cherry-pick, single point; 5,600 tested, 14% active; AID 651742, 2012; shares compounds with T cruzi growth-1; cytotoxicity (signal decrease), % at 8.35 µM; NIH/3T3 viability, CellTiter-Glo ATP luminescence, 90 h;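 active means mean signal decrease across replicates above about 35% based on untreated-well scatter, with enough replicates individually passing, limit read from the data; inconclusive means no rule stated though some were filed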
NIH3T3 tox 2: NIH/3T3 fibroblast cytotoxicity, confirmation, cytotoxicity control, cell-based, cherry-pick, single point, set 2; 5,600 tested, 56% active; NIH/3T3 viability, CellTiter-Glo ATP luminescence, 90 h; inhibition, % at 24.9 µM; AID 651744, 2012; shares compounds with T cruzi growth-1;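 active means mean loss of cell viability signal at or above a set limit, and enough replicates individually reaching it; inconclusive means meets only the mean limit or only the replicate share; inactive means meets neither condition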
Of the large screens only hits and unclear results are named; the others gave an inactive call (follow-up assays come after a bar, where shown); ! = not confirmed by another sample. The list is not random: actives were taken first. Their share in the collection is about 6.7%.

CNC[C@@H]1OCc2cn(nn2)CCCC(=O)N([C@@H](C)CO)C[C@@H]1C	none
C[C@@H]1CN([C@H](C)CO)C(=O)c2cc(NC(=O)C3CCCCC3)ccc2O[C@H]1CN(C)Cc1ccncc1	none
COCC(=O)N1[C@@H](CO)[C@@H](c2ccccc2)C12CN(C(=O)Nc1ccccc1F)C2	none (no result: T cruzi growth-1)
C[C@H](CO)N1C[C@H](C)[C@H](CN(C)C(=O)c2ccccc2)Oc2cc(C3=CCCCC3)ccc2S1(=O)=O	T cruzi growth-1 102.8 | T cruzi growth-2 101.4 | T cruzi growth-3 inactive | NIH3T3 tox inactive | NIH3T3 tox 2 64.1
Cc1ccc(S(=O)(=O)Nc2ccc3c(c2)C(=O)N([C@H](C)CO)C[C@@H](C)[C@H](CN(C)S(=O)(=O)c2ccccc2)OCCCC[C@H](C)O3)cc1	T cruzi growth-1 105 | T cruzi growth-2 108 | T cruzi growth-3 inactive | NIH3T3 tox inactive | NIH3T3 tox 2 inactive
Cc1ccc(S(=O)(=O)Nc2ccc3c(c2)CC(=O)N([C@@H](C)CO)C[C@@H](C)[C@H](CN(C)C(=O)Nc2ccc(F)cc2)O3)cc1	none
CCCNC(=O)N(C)C[C@H]1Oc2ncc(/C=C/c3ccccc3)cc2C(=O)N([C@H](C)CO)C[C@@H]1C	none
C[C@H]1CN([C@@H](C)CO)S(=O)(=O)c2ccc(-c3ccncc3)cc2O[C@H]1CN(C)C(=O)c1cccc(F)c1	T cruzi growth-1 105 | T cruzi growth-2 102! | T cruzi growth-3 inactive | NIH3T3 tox inactive | NIH3T3 tox 2 inactive
O=C(C[C@@H]1CC[C@H]2[C@@H](COC[C@H](O)CN2Cc2nccs2)O1)NCc1ccc(Cl)cc1	none (no result: C diff growth)
O=C(N[C@H]1CC[C@H](CCn2cc(-c3ccccn3)nn2)O[C@@H]1CO)c1ccccc1	none (no result: Pf Dd2 inh, T cruzi growth-1)
C[C@@H]1CN([C@@H](C)CO)S(=O)(=O)c2ccc(C#CCN(C)C)cc2O[C@@H]1CN(C)Cc1ccccc1F	none
CC(C)CC#Cc1ccc2c(c1)O[C@H](CN(C)C(=O)Cc1ccccc1)[C@@H](C)CN([C@@H](C)CO)S2(=O)=O	T cruzi growth-1 126.9 | T cruzi growth-2 103.7 | T cruzi growth-3 111.2 | NIH3T3 tox inactive | NIH3T3 tox 2 104.5
C/C=C/c1ccc2c(c1)O[C@@H](CN(C)C(=O)Nc1ccc(C(F)(F)F)cc1)[C@H](C)CN([C@@H](C)CO)S2(=O)=O	T cruzi growth-1 108.3 | T cruzi growth-2 97.4 | T cruzi growth-3 inconclusive | NIH3T3 tox inactive | NIH3T3 tox 2 102.1
C[C@@H]1CCCCO[C@H](CN(C)Cc2ccncc2)[C@@H](C)CN([C@@H](C)CO)C(=O)c2cc(N(C)C)ccc2O1	none
CCCC(=O)Nc1ccc2c(c1)OC[C@H](C)N(C(=O)c1ccccc1F)C[C@H](C)[C@@H](OC)CN(C)C2=O	none (no result: T cruzi growth-1)
CCCN1[C@@H]2c3ccc(-c4ccccc4F)c(=O)n3C[C@@H]2[C@@H](CO)[C@@H]1C(=O)NCC	T cruzi growth-1 98 | T cruzi growth-2 inactive | T cruzi growth-3 inactive | NIH3T3 tox inactive | NIH3T3 tox 2 inactive
COc1ccc(S(=O)(=O)N2C[C@H](O)COC[C@@H]3O[C@H](CC(=O)NCc4ccc(Cl)c(Cl)c4)CC[C@H]32)cc1	T cruzi growth-1 144 | T cruzi growth-2 inactive | T cruzi growth-3 inactive | NIH3T3 tox inactive | NIH3T3 tox 2 64
Cc1noc(C)c1NC(=O)N(C)C[C@@H]1Oc2c(NC(=O)Nc3ccccc3)cccc2C(=O)N([C@@H](C)CO)C[C@@H]1C	none (no result: C diff growth)
C[C@@H]1CN([C@H](C)CO)C(=O)c2cc(N(C)C)ccc2O[C@@H](C)CCCCO[C@@H]1CN(C)C(=O)c1ccccc1	none
O=C(c1cccnc1)N1C[C@@H]2[C@H](c3ccccc31)[C@@H](CO)N2C(=O)C1CCCCC1	none
O=C(C[C@@H]1CC[C@@H]2[C@H](COC[C@H](O)CN2S(=O)(=O)c2ccccc2)O1)NCc1ccc(-c2ccccc2)cc1	none
C[C@H]1CN([C@@H](C)CO)C(=O)Cc2cc(NC(=O)Cc3cn(C)c4ccccc34)ccc2O[C@H]1CN(C)Cc1ccc(C(=O)Nc2ccccc2N)cc1	T cruzi growth-1 101.7 | T cruzi growth-2 96.2 | T cruzi growth-3 inactive | NIH3T3 tox inactive | NIH3T3 tox 2 63.4
COCC#Cc1ccc2c(c1)O[C@H](CN(C)S(=O)(=O)c1ccc(F)cc1)[C@H](C)CN([C@@H](C)CO)S2(=O)=O	T cruzi growth-1 101 | T cruzi growth-2 inactive | T cruzi growth-3 inactive | NIH3T3 tox inactive | NIH3T3 tox 2 55
C[C@@H]1CN([C@H](C)CO)C(=O)c2c(c3ccccc3n2C)-c2ccccc2CO[C@H]1CN(C)C(=O)[C@H]1CCCN1C	none
Cc1noc(C)c1S(=O)(=O)N(C)C[C@@H]1Oc2ccc(NC(=O)C3CCCCC3)cc2CC(=O)N([C@H](C)CO)C[C@@H]1C	none
C[C@H]1CN([C@@H](C)CO)C(=O)c2cccc(NC(=O)Nc3ccccc3)c2O[C@@H]1CN(C)Cc1ccc(Oc2ccccc2)cc1	none
Cc1ccc(-c2ccc([C@H]3[C@H](CO)N4CCCCN(C(=O)c5ccc(F)cc5)C[C@@H]34)cc2)cc1	T cruzi growth-1 103.2 | T cruzi growth-2 inconclusive | T cruzi growth-3 inactive | NIH3T3 tox inactive | NIH3T3 tox 2 106.4
CO[C@H]1CN(C)C(=O)c2cc(NC(C)=O)ccc2OC[C@@H](C)N(Cc2cncnc2)C[C@@H]1C	none (no result: C diff growth)
CCS(=O)(=O)N1CCCCN2[C@H](CO)[C@@H](c3ccc(-c4cccc(C#N)c4)cc3)[C@@H]2C1	Pf Dd2 inh -89.4, T cruzi growth-1 107.7 | T cruzi growth-2 inactive | T cruzi growth-3 inactive | NIH3T3 tox inactive | NIH3T3 tox 2 69.2
C[C@@H]1CN([C@@H](C)CO)S(=O)(=O)c2ccc(C#Cc3ccccc3)cc2O[C@@H]1CN(C)C(=O)c1ccccn1	none
C[C@H]1CN([C@@H](C)CO)S(=O)(=O)c2ccc(-c3cccc(F)c3)cc2O[C@@H]1CN(C)C(=O)c1cccc(F)c1	none
